Measurements from PubChem BioAssay (EPA / NIEHS).
Activity calls are given as the source filed them. How the source made its calls: active means hit-call score of the fitted dose curve at least 0.9, where 1 is the maximum; inactive means score below 0.9.

Assay: APR_HepG2_MitoMembPot_24hr: Apredica 24-hour HepG2 Assay for Mitochondrial Membrane Potential (AID 2282911)
Details: imaging, actives raise or lower the signal
Description: APR_HepG2_24hr is a cell-based, multiplexed-readout assay that uses HepG2, a human liver cell line, with measurements taken at 24 hours after chemical dosing in a 384-well plate.APR_HepG2_MitoMembPot_24hr is one of 10 assay component(s) measured or calculated from the APR_HepG2_24hr assay. It is designed to make measurements of dye binding, a form of membrane potential reporter, as detected with fluorescence intensity signals by HCS Fluorescent Imaging technology.Data from the assay component APR_HepG2_MitoMembPot_24hr was analyzed into 1 assay endpoint. This assay endpoint, APR_HepG2_MitoMembPot_24hr, was analyzed with bidirectional fitting relative to DMSO as the negative control and baseline of activity. Using a type of membrane potential reporter, gain or loss-of-signal activity can be used to understand changes in the signaling. Furthermore, this assay endpoint can be referred to as a primary readout, because this assay has produced multiple assay endpoints where this one serves a signaling function. To generalize the intended target to other relatable targets, this assay endpoint is annotated to the cell morphology intended target family, where the subfamily is organelle conformation.
Cells were treated with dimethyl sulfoxide (DMSO) as a solvent control at a final concentration of 0.5% v/v or with compounds in DMSO with a resulting final DMSO concentration of 0.5% v/v. Compound treatment was done at concentrations of 0.39, 0.78, 1.56, 3.12, 6.24, 12.5, 25, 50, 100, and 200 uM in duplicate on each plate. Cells were treated with compounds for 1, 24, or 72 hr. Carbonyl […] m-chloro-phenylhydrazone (CCCP) and taxol were used as positive controls for mitochondrial function and cytoskeletal stability, respectively; DMSO served as the negative control for this experiment. Cells were fixed by the direct addition of 50 uL formaldehyde in Hank's Balanced Salt Solution (HBSS) to a final concentration of 3.7%. After incubation in the fixation medium for 30 min at room temperature (293-298 K), cells were rinsed twice with HBSS and treated with cell permeabilization buffer (16 uL of 0.5% Triton X-100) for 10 min at room temperature (293-298 K) before labeling. For mitochondrial membrane potential and mitochondrial measurements, pre-fixed cells were incubated with 50 uL of MitoTracker Red CMXRos (Invitrogen) at a concentration of 250 nM for 30 min before fixation. In the remaining cases, post-fixed cells were labeled by incubation with a multiplexed mixture of primary antibodies in HBSS for 60 min at room temperature (293-298 K) to detect immunoreactivity of c-Jun (1:500), phospho-histone H3 (1:100), phospho-histone H2A.x (1:200), p53 (1:400), alpha-tubulin (1:200) and Hoechst 33342 (2 ug/mL). Cells were labeled for multiplexed imaging on two separate plates: a) Hoechst 33342, MitoTracker Red, phospho-histone H3, and alpha-tubulin, and b) Hoechst 33342, phospho-histone H2A.x, and c-Jun. A final rinse with HBSS (50 uL) was performed before analysis. The primary and secondary antibodies for the proteins were phospho-histone H3 (rabbit anti-phospho-histone H3 and FITC-donkey anti-rabbit IgG), phospho-histone H2A.x (mouse anti-phospho-histone H2A.x and FITC-donkey anti-mouse IgG), c-Jun (rabbit anti-phospho-c-Jun and Cy3-donkey anti-rabbit IgG), p53 (sheep anti-p53 and Cy5-donkey anti-sheep IgG), alpha-tubulin (mouse anti-alpha-tubulin and Cy5-donkey anti-mouse IgG). These antibodies are available as the CellCiphr HepG2 assay kit (Millipore).Digital images of each well were captured using a Cellomics ArrayScan VTI (Thermo Scientific Cellomics) (0.8 NA objective, 0.63x optical coupler, and XF-93 filter set) at 20x magnification. The images were acquired using the autofocus feature of the ArrayScan instrument, which entails the following steps. First, the camera focuses on channel 1 (Hoechst 33342), where nuclei are identified. Second, a Z offset of 1 um is used for capturing mitochondria (MitoTracker Red). […]

Compound | outcome | AC50
CN(C)C=O | inactive | 
CCCCCCCC(=O)O |  | 0.0327 µM (active)
O=[N+]([O-])c1ccc(O)cc1 | inactive | 
COCC(C)OCC(C)O (stereo not given) | inactive | 
CCCCC(CC)COC(=O)CCCCC(=O)OCC(CC)CCCC (stereo not given) | inactive | 
CCCCCCCCOC(=O)CCCCCCCCC(=O)OCCCCCCCC | inactive | 
COCC(C)O (stereo not given) |  | 0.0477 µM (active)
OC1CCCCC1 | inactive | 
Nc1cccc2c(N)cccc12 | inactive | 
Cc1cc(CCN2CCN(c3nsc4ccccc34)CC2)cc2c1NC(=O)CC2(C)C | inactive | 
C=C(C)C(=O)OCCC(F)(F)C(F)(F)C(F)(F)C(F)(F)C(F)(F)C(F)(F)F | inactive | 
CCOC(=O)CC(O)(CC(=O)OCC)C(=O)OCC | inactive | 
CC(C)CCCCCCOC(=O)CCCCC(=O)OCCCCCCC(C)C | inactive | 
C#C[C@]1(O)CC[C@H]2[C@@H]3CCC4=CC(=O)CC[C@@H]4[C@H]3CC[C@@]21C | inactive | 
CCCCC(CC)COC(=O)CCCCC(=O)OCc1ccccc1 (stereo not given) | inactive | 
CCCCCCC(=O)O | inactive | 
OCCC(F)(F)C(F)(F)C(F)(F)C(F)(F)C(F)(F)C(F)(F)F | inactive | 
O=C(OCCOCCOC(=O)c1ccccc1)c1ccccc1 | inactive | 
Oc1cc2ccccc2c2ccccc12 |  | 43.1 µM (active)
NC(=O)N1C(=O)C(C(=O)c2cc(Cl)cs2)c2cc(F)c(Cl)cc21 (stereo not given) | inactive | 

Compound | outcome | AC50
CCN(CC)CCNc1ccc(CNC=O)c2sc3ccc(OC)cc3c(=O)c12 | inactive | 
OCCC(F)(F)C(F)(F)C(F)(F)C(F)(F)C(F)(F)C(F)(F)C(F)(F)C(F)(F)F | inactive | 
CC1=C(/C=C/C(C)=C/C=C/C(C)=C/C(=O)O)C(C)(C)CCC1 |  | 83.2 µM (active)
CC[C@H](C)[C@@H](C(=O)O)n1sc2ccccc2c1=O |  | 100 µM (active)
Cc1oc(-c2ccccc2)nc1CCOc1ccc(C[C@H](Nc2ccccc2C(=O)c2ccccc2)C(=O)O)cc1 |  | 109 µM (active)
COc1ccc([N+](=O)[O-])cc1N | inactive | 
COc1cc(CCC(=O)CC(=O)CCc2ccc(O)c(OC)c2)ccc1O | inactive | 
CC(C)(C)c1ccc(O)c(C(C)(C)C)c1 |  | 8.96 µM (active)
CCCCCCCCC(=O)O | inactive | 
O=C(O)c1ccccc1C(c1ccc(O)cc1)c1ccc(O)cc1 | inactive | 
CCC(=C(c1ccc(O)cc1)c1ccc(OCCN(C)C)cc1)c1ccccc1 | inactive | 
O=C(O)Cc1cc(I)c(Oc2cc(I)c(O)c(I)c2)c(I)c1 | inactive | 
NC(=O)N(O)[C@@H]1C=C[C@H](Oc2cccc(Oc3ccc(F)cc3)c2)C1 |  | 32.9 µM (active)
CC(C)(C)c1cccc(C(C)(C)C)c1O |  | 110 µM (active)
CCCCCCCCCCCCCCCS(=O)(=O)Oc1ccccc1 | inactive | 
COC(=O)CCCCC(=O)OC | inactive | 
c1ccc2c(c1)ccc1ccccc12 | inactive | 
c1ccc2cc3c(ccc4ccccc43)cc2c1 |  | 63 µM (active)
CC(=O)CC(C)(C)O | inactive | 
CC[C@H](c1ccc(O)cc1)[C@@H](CC)c1ccc(O)cc1 |  | 0.0485 µM (active)
